# In the library only some 9.2% were active in any assay of this set; here they are far more common.
# FLuc counter: firefly luciferase modulation, counter-screen for miR-21 project; purified FLuc, Km substrates, luminescence inhibition; hit rate 6.9% among 360,000; Potency, µM (titrated, usually from 57.5 µM), actives largely listed as inhibitors; AID 588342; P08659; also: nearly all actives have a fitted effect of over 55% in size
# Target sequence (P08659 whole entry, looked up): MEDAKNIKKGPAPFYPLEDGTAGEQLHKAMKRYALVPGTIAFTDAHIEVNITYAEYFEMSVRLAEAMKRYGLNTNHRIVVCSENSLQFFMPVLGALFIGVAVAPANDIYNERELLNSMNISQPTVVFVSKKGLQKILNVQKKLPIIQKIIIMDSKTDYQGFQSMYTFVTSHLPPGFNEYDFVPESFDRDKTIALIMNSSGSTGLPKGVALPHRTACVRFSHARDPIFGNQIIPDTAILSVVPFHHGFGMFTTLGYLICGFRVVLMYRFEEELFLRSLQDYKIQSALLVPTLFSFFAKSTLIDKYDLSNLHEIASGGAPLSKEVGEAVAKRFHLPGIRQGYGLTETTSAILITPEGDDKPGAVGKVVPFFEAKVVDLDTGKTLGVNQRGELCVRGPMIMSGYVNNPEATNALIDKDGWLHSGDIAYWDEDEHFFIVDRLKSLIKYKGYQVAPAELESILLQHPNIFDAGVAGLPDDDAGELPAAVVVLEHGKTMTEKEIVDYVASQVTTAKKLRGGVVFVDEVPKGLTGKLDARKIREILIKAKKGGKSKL
#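 Biochemical qHTS of compounds, final roughly 60 µM downward over six points, against 10 nM purified firefly luciferase using Km concentrations of substrates (10 uM D-luciferin, 10 uM ATP) in Tris acetate pH 7.5 buffer; luminescence output.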
# SMN2 splice up: enhancers of SMN2 splice variant expression | HEK293 SMN2-luciferase splicing reporter, luminescence, 30-36 h | AID 1458 | hit rate 2.8% among 210,000 | Potency, µM (doses to about 46.1 µM), hits mostly activators; also: nearly all actives have a fitted effect of over 55% in size
#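 qHTS luciferase splicing reporter: luminescence rises when SMN2 exon 7 is included in transfected HEK293 cells. Compound exposure lasted 30-36 h at 37C, with 4.5 mM final sodium butyrate as control, followed by a ONE-Glo read.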
# NPC1 promoter act: activates the NPC1 promoter; Potency, µM (top dose mostly 9.22 µM), most hits filed as activators; hit rate 2.4% among 320,000; Huh7 NPC1 promoter luciferase reporter, 24 h; also: nearly all actives have a fitted effect of over 60% in size
#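 Luminescence read-out of NPC1 promoter-driven luciferase in stably transfected Huh7 cells; compounds delivered in DMSO and left 24 h at 37C, 5% CO2, qHTS titration format.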
# Rab9 prom act: activators of Rab9 promoter; Huh7 Rab9 promoter-luciferase reporter, luminescence, 24 h; Potency, µM (series often up to 9.22 µM), actives largely listed as activators; hit rate 2.8% among 320,000; AID 485297; also: nearly all actives have a fitted effect of over 60% in size
#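 Cell-based reporter: Huh7 stable for Rab9 promoter-driven luciferase, plated in reduced-serum medium with 10% FBS at 1500 cells/well, compound-treated 24 h at 37 °C, luminescence read after 10 min reagent.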
# ELG1 genotoxic: induces genotoxicity in HEK293T cells with luciferase-tagged ELG1; HEK293T ELG1-luciferase reporter, luminescence, 16 h; Potency, µM (titrated, usually from 46 µM), hits mostly activators; hit rate 1.3% among 330,000; AID 504466; also: nearly all actives have a fitted effect of over 60% in size
#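 HEK293T cells expressing luciferase-tagged ELG1 were treated with compound or DMSO for 16 hr at 37°C. Luciferase activity was then read after 30 min with ONE-Glo at room temperature; rising signal flags genetic stress.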
# ELG1 DNA repair: inhibitors of ELG1-dependent DNA repair in HEK293T cells. HEK293T ELG1-luciferase reporter, luminescence, 16 h; DNA damage induced by 5-fluorouridine. Potency, µM (highest dose often 46.1 µM), usual class: inhibitors. hit rate 2.3% among 330,000; also: nearly all actives have a fitted effect of over 55% in size
#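 Step one: seed 2,000 cells per well. Step two: pin-transfer compound or DMSO alongside 5-fluorouridine. Step three: incubate 16 hr, 37 °C, 5% CO2. Step four: add ONE-Glo, wait 30 min, read luminescence.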
# Hits are given with their value; . = inactive; ? = inconclusive; / = no result shown; [ ] = remark or other dose. Calls follow the shape of the dose curve; as a rule, active = well fitted curve in the direction sought with a large enough effect; inconclusive = small, poorly fitted or top-dose-only effect, or another doubt; inactive = no such curve, though single readings can be large; an effect the other way counts as inactive or inconclusive.
SMILES,FLuc counter,SMN2 splice up,NPC1 promoter act,Rab9 prom act,ELG1 genotoxic,ELG1 DNA repair
O=C(c1ccco1)N1CCN(C(=O)c2cc(-c3ccccc3)nc3ccccc23)CC1,6.7µM,.,.,.,.,?
COCCNC(=S)N(CCc1c(C)[nH]c2ccccc12)Cc1cccnc1,.,/,.,.[1.84 µM],.,.
c1ccc2c(CCNc3ncnc4nc[nH]c34)c[nH]c2c1,?,.,.,.,.,6.5µM
CC(=O)c1cccc(NC(=S)NC(=O)c2ccc(C)cc2)c1,11µM,11µM,3.2µM,1.4µM,?,?
Cc1cccc(N2C(=O)C(CC(=O)Nc3cccc(F)c3)N(Cc3cccs3)C2=O)c1 (stereo not given),.,/,/,/,/,/
Cc1cccc(C(=O)N2CCN(c3ncnc4c3cnn4-c3ccccc3)CC2)c1,.,.,.,.,.,15µM
Clc1ccccc1-c1nc2nc3ccccc3nc2n1-c1ccc2c(c1)OCO2,.,.,.,.,.,15µM
CS(=O)(=O)N(Cc1ccc(Cl)cc1)c1ccc(C(=O)NCCSc2ccccn2)cc1,.,.[1.84 µM],.,.,.,?
COc1ccc(CCN2CC(C(=O)N3CCC(OC)CC3)CCC2=O)cc1 (stereo not given),.,/,.,.,.,.
Nc1c(C(=O)Nc2ccc3c(c2)OCCO3)nnn1Cc1ccc(Br)cc1,?,/,1.58µM,1.12µM,?,?
Cc1ccc(C(=O)CSc2nc(C)cc(SCc3nnc(-c4ccccc4)o3)n2)cc1,.,.,.,.,.,.
O=C(N/N=C/c1c(F)cccc1Cl)c1cc(C2CC2)[nH]n1,17µM,/,?,?,?,?
N#Cc1ccc(-c2ccc(F)cc2)nc1SCC(=O)Nc1sc2c(c1C#N)CCC2,.,.,.,.,.,6.51µM
COc1ccc(OCC(=O)Nc2cccc(NC(=O)COc3ccc(OC)cc3)n2)cc1,2.13µM,.,2.51µM,?,?,?
COc1ccc(Cc2nc3ccc(C(=O)NCCc4ccccc4)cc3o2)cc1,.,/,/,/,/,/
Nc1ccccc1C#CC(=O)c1ccccc1,6µM,/,.,.,.,.
Cc1cc2ccccc2n1CCNC(=O)c1ccccc1F,.,?,/,/,/,/
C/C(=C\c1ccccc1)C(=O)NCCc1ccccc1,3.4µM,11µM,1.4µM,0.71µM,4.6µM,?
N#C/C(=C\c1ccc(Cl)cc1)c1nc2ncccc2[nH]1,3µM,.,.,.,.,?
Fc1ccc(C2=CC(c3ccco3)n3ncnc3N2)cc1 (stereo not given),.,.,.,.,.,.
Cc1c(CCOC(=O)c2cc([N+](=O)[O-])cc([N+](=O)[O-])c2)sc[n+]1CCCCS(=O)(=O)[O-],.,.,.,.,.,.
Cc1ccc(C)c(CN2C(=O)c3ccccc3S(=O)c3ccc(C(=O)N4CCN(c5cccc(Cl)c5)CC4)cc32)c1 (stereo not given),.,?,/,/,/,/
CC(C)CC(=O)N1CCN(Cc2ccc(Br)cc2)CC1,.,/,.,.,.,.
C=CCNc1nc(C)c(CNc2c(C)cc(C)cc2C)nc1C#N,.,/,.,.,.,.
c1ccc(SCCSc2ccccc2)cc1,/,.,/,/,/,/
SMILES,FLuc counter,SMN2 splice up,NPC1 promoter act,Rab9 prom act,ELG1 genotoxic,ELG1 DNA repair
CCC(=O)NC(=S)Nc1cccc(NC(=O)c2ccco2)c1,.,.,.,.,.,.
COc1ccc(NC(=O)/C=C/c2cccc(Br)c2)cn1,13µM,/,?,?,.,?
Cc1ccc(Cl)cc1N1CCN(C(=O)c2ccc(CS(=O)Cc3ccc(Cl)cc3)o2)CC1 (stereo not given),.,/,.,.,.,.
COc1cccc(/C=N/NC(=O)c2ccc([N+](=O)[O-])cc2Cl)c1O,19µM,.,.,.,.,.
O=C(Cc1ccccc1)c1ccc2c(c1)OCCO2,8.49µM,?,2.51µM,2.82µM,18.3µM,?
c1ccc2sc(SCSc3nc4ccccc4s3)nc2c1,?,.[9.22 µM],.,.,.,?
CC1(C)CC(=O)C(C(C2=C(O)CC(C)(C)CC2=O)c2cccs2)C(=O)C1 (stereo not given),17µM,/,.,.,.,.
COc1ccc(C(=O)NNC(=O)CSc2nnc(C)n2C)cc1,.,.,.,.,.,.
Cn1c(C(=O)NCCc2ccccc2)cc2c(=O)n3ccccc3nc21,.,/,/,/,/,/
COC(=O)c1cc(=O)nc2sc3cc(OC)ccc3n12,.,.,.,.,.,.
Cc1ccc(Nc2nnc(SC(C)C(=O)NCC3CCCO3)s2)cc1C (stereo not given),15µM,/,.,.,.,?
O=C(NNC(=O)C(c1ccccc1)c1ccccc1)c1cccs1,.,.,.,.,.,.
Cc1ccc(-c2cc(C(=O)NCc3ccccn3)c3ccccc3n2)cc1,4.3µM,?,.,.,.,?
COc1cccc(-c2nc(CS(=O)(=O)CC(=O)Nc3ccc(C(C)=O)cc3)c(C)o2)c1,.,/,.,.,.,?
Cc1onc(-c2ccccc2)c1-c1nnc(CN2CCN(S(=O)(=O)c3ccccc3F)CC2)o1,.,/,.,.,.,?
COc1cc(OC)nc(-n2ncc(Br)c(Br)c2=O)n1,.,.,.,.,.,4.6µM
Cc1ccc(OCC(=O)Nc2nnc(C3CCCO3)s2)c(Br)c1 (stereo not given),?,.,.,.,.,?
CCOc1ccccc1N1CCN(c2nc3ccccc3nc2C(C#N)C(=O)OC(C)C)CC1 (stereo not given),.,.,.,.,.,.
CN(Cc1cc(Cl)cc(Cl)c1O)Cc1c(O)ccc2ccccc12,/,.[9.22 µM],/,/,/,/
Cc1ccc(NC(=O)Nc2cccs2)cc1,2.4µM,16µM,2.8µM,2.2µM,.,?
CCOc1ccc(Nc2ccc([N+](=O)[O-])c3nonc23)cc1,12µM,/,?,4.5µM,.,?
N#C/C(=C\c1ccc(C(=O)O)cc1)c1ccccn1,.,.,.,.,.,.
Clc1ccccc1OCCn1cnc2ccccc21,17µM,.,.,?,?,?
O=C(N/N=C/c1ccoc1)c1ccc(Cl)cc1,?,/,.,.,.,.
Cc1ccc(-c2ccc(SCC(=O)c3ccccc3)nn2)cc1,15µM,6.3µM,?,?,?,?
COc1ccc2nc(N3C(=O)CC(C(C)c4ccccc4)C3=O)sc2c1 (stereo not given),21µM,/,.,.,.,.
COc1cc2ncnc(NCc3ccco3)c2cc1OC,.,.,.,.,.,?
CCOC(=O)Cc1csc(NC(=O)/C=C/c2ccc(Br)o2)n1,6.7µM,/,.,.,.,?

# Compound activity (PubChem)
